In PubChem BioAssay (Tox21) one finds outcome and Potency data, which are given here for 38 compounds.

Results filed as inconclusive are left out. Entries that show only a call come without a potency. Activity calls are given as the source filed them. Unless noted, the call rests on the fitted dose curve; in most records, active means well fitted cell-killing curve with a large enough effect in the repeat runs; inconclusive means weak or mixed curves, or effect the other way; inactive means no such curve, though single readings can be large or run the other way.

In the first experiment the target is Vitamin D3 receptor (Homo sapiens) (UniProt P11473). Description: qHTS assay to identify small molecule antagonists of the vitamin D receptor (VDR) signaling pathway (AID 743223; active means well fitted inhibition curve with a large enough effect in the signal ratio in the repeat runs, not every such curve was filed as active; the % refers to the signal ratio). Conditions: VDR-UAS-bla HEK293T, beta-lactamase FRET ratio, 16 h; series mostly up to 61 µM. The method, boiled down: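 Cells carrying a VDR-driven beta-lactamase reporter (VDR-bla) were co-treated with compound and 3 nM final 1alpha,25-dihydroxyvitamin D3 for 16 h at 37C; reporter activity was measured as FRET substrate fluorescence after 2 h at room temperature.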
Vitamin D3 receptor (Homo sapiens), sequence (P11473 whole entry, looked up): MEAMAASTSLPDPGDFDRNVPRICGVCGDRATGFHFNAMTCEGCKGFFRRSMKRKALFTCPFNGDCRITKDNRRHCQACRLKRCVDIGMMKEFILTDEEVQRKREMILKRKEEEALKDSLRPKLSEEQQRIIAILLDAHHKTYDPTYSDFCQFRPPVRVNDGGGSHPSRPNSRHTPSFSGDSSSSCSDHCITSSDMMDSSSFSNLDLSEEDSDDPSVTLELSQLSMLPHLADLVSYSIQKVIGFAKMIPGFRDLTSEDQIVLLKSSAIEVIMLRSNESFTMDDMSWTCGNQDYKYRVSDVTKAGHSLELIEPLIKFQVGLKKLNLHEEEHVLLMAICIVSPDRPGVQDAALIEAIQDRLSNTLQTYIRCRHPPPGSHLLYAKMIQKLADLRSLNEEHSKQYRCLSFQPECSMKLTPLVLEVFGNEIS
For orientation: In qHTS, concentration-response curves come from the screen itself.
Take `OCCCCC(O)CO` (stereo not given): the outcome was inactive.
On the same count and under the same terms, the result for `ClCCCl` reads “inactive”.
Consider `C=COCCOCCOCCOC=C`, for which the result was inactive.
Take `c1ccc2nccnc2c1`: the result was inactive.
On to `O=C(NCCc1c[nH]c2ccccc12)c1cccnc1`, for which the outcome was inactive.
For `CCCCNC1CC(C)(C)NC(C)(C)C1`, the outcome was inactive.
Take `O=S(=O)(O)c1cc(O)c2ccc(Nc3ccccc3)cc2c1`: the result was inactive.
Consider `CC(C)c1ccc2cc(C(C)C)ccc2c1`, for which the outcome was inactive.
For `O=C(c1ccc(O)cc1)c1ccc(O)c(O)c1O`, the result was inactive.
Still for that read-out and setting: next, `C[C@@H]1O[C@@H](O[C@@H]2[C@@H](O)[C@H](OCCc3ccc(O)c(O)c3)O[C@H](CO[C@@H]3O[C@H](CO)[C@@H](O)[C@H](O)[C@H]3O)[C@H]2OC(=O)/C=C/c2ccc(O)c(O)c2)[C@H](O)[C@H](O)[C@H]1O`: “inactive”; `CC(C)CC(=O)O`: “inactive”; `Cc1cccc(OCC(O)CNC(C)(C)C)c1C` (stereo not given): “inactive”.
Take `O=S(=O)(O)c1ccc2cc(O)c(S(=O)(=O)O)cc2c1`: the outcome was inactive.
As for `CCCOC(OCCC)OCCC`, the outcome was inactive.
Regarding `COc1cc(N)ccc1C`, the outcome was inactive.
Turning to `COc1cc(NS(=O)(=O)c2ccc(N)cc2)nc(OC)n1`, the outcome was inactive.
On the same count and under the same terms, next, `CC(C)(C)c1cc(CCC(=O)NN)cc(C(C)(C)C)c1O`: “inactive”; `CC(N)C(=O)OC(C)(C)Cc1ccc(Cl)cc1` (stereo not given): “inactive”.
Take `CCCN1C[C@H](CSC)C[C@@H]2c3cccc4[nH]cc(c34)C[C@H]21`: the result was inactive.
Consider `CC(C)C(=O)OCCc1ccccc1`, for which the result was inactive.
Same read-out and setting: the result for `COCCOC(=O)C1=C(C)NC(C)=C(C(=O)OC(C)C)C1c1cccc([N+](=O)[O-])c1` (stereo not given) reads “inactive”.
Regarding `COc1cc2c(cc1OC)[C@@H]1CC(=O)[C@@H](CC(C)C)CN1CC2`, the outcome was inactive.
Regarding `C=CCCCCCCCCCCCC`, the result was inactive.
`Cc1cc2cc3c(C)cc(=O)oc3c(C)c2o1`: the result was inactive.
Same read-out and setting: next, `Cc1ccc(S(=O)(=O)O)c(C)c1`: “inactive”; `Nc1ccc([N+](=O)[O-])c(N)c1`: “inactive”; `Cc1ccccc1N=O`: “inactive”.

Tested on in another experiment: not listed separately
The experiment is described as follows: qHTS assay to identify small molecule agonists of the vitamin D receptor (VDR) signaling pathway - cell viability counter screen (AID 743224). Further: nearly all actives have a fitted effect of over 50% in size. As to conditions: VDR-bla HEK293T viability, CellTiter-Glo luminescence, 16 h; series mostly up to 62.6 µM. The method, boiled down:
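In parallel with the bla FRET readout, cytotoxicity toward VDR-bla cells after 16 h compound exposure was assessed by CellTiter-Glo, with luminescence recorded after a 30 min room-temperature incubation.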
As to `OCCCCC(O)CO` (stereo not given), the Potency entry was “inactive”.
Still for that read-out and setting: the result for `ClCCCl` reads “inactive”; that for `CC(C)CCCCOC(=O)c1ccccc1C(=O)OCCCCC(C)C`, “inactive”.
`C=COCCOCCOCCOC=C`: the Potency entry was “inactive”.
Still for that read-out and setting: next, `c1ccc2nccnc2c1`: “inactive”; `O=C(NCCc1c[nH]c2ccccc12)c1cccnc1`: “inactive”; `CCCCCCCCC1CCC(=O)O1` (stereo not given): “inactive”.
For `CCCCNC1CC(C)(C)NC(C)(C)C1`, the Potency entry was “inactive”.
`C#CC(C)N(C)C(=O)Nc1ccc(Cl)cc1` (stereo not given): the Potency entry is “inactive”.
On the same count and under the same terms, the result for `CN1C(C)(C)CCCC1(C)C` reads “inactive”; that for `O=S(=O)(O)c1cc(O)c2ccc(Nc3ccccc3)cc2c1`, “inactive”; that for `O=C(c1ccc(O)cc1)c1ccc(O)c(O)c1O`, “inactive”.
In the case of `CC(C)(C)c1nnc(NS(=O)(=O)c2ccc(N)cc2)s1`, the Potency entry is “inactive”.
On the same count and under the same terms, the result for `C[C@@H]1O[C@@H](O[C@@H]2[C@@H](O)[C@H](OCCc3ccc(O)c(O)c3)O[C@H](CO[C@@H]3O[C@H](CO)[C@@H](O)[C@H](O)[C@H]3O)[C@H]2OC(=O)/C=C/c2ccc(O)c(O)c2)[C@H](O)[C@H](O)[C@H]1O` reads “inactive”.
Turning to `CC(C)CC(=O)O`, the Potency result is “inactive”.
Consider `CCCC(=O)C(C)=O`, for which the Potency entry is “inactive”.
Regarding `O=S(=O)(O)c1ccc2cc(O)c(S(=O)(=O)O)cc2c1`, the Potency entry was “inactive”.
The same measure, in the same setting: the result for `COc1cc(NS(=O)(=O)c2ccc(N)cc2)nc(OC)n1` reads “inactive”; that for `CC(N)C(=O)OC(C)(C)Cc1ccc(Cl)cc1` (stereo not given), “inactive”.
Regarding `CCCN1C[C@H](CSC)C[C@@H]2c3cccc4[nH]cc(c34)C[C@H]21`, the Potency entry is “inactive”.
For `COCCOC(=O)C1=C(C)NC(C)=C(C(=O)OC(C)C)C1c1cccc([N+](=O)[O-])c1` (stereo not given), the Potency entry is “inactive”.
Take `Cc1cc2cc3c(C)cc(=O)oc3c(C)c2o1`: the Potency entry was “inactive”.
`CC1=CCC(C(C)C)=CC1`: the Potency result is “inactive”.
With `Nc1ccc([N+](=O)[O-])c(N)c1`, the Potency entry was “inactive”.
Still for that read-out and setting: next, `CC[C@H](C)C(=O)O[C@H]1C[C@H](O)C=C2C=C[C@H](C)[C@H](CC[C@@H](O)C[C@@H](O)CC(=O)O)[C@H]21`: “inactive”.

Tested on in a further experiment: not listed separately
Description: qHTS assay to identify small molecule antagonists of the vitamin D receptor (VDR) signaling pathway - cell viability counter screen (AID 743225). Further: nearly all actives have a fitted effect of over 50% in size. Conditions: VDR-bla HEK293T viability, CellTiter-Glo luminescence, 16 h; series mostly up to 61 µM. The method, boiled down:
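HEK293T VDR-bla; cpd + 1a,25-(OH)2D3 3 nM final, 16 h 37C/5% CO2; B/G FRET substrate 2 h RT; then CellTiter-Glo 30 min RT, luminescence.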
For `OCCCCC(O)CO` (stereo not given), the compound was called inactive.
Still for that read-out and setting: next, `CCCCCCCCC(=O)Cl`: “inactive”; `ClCCCl`: “inactive”.
`CC(C)CCCCOC(=O)c1ccccc1C(=O)OCCCCC(C)C`: the compound was classed as inactive.
As for `C=COCCOCCOCCOC=C`, the result was inactive.
As to `c1ccc2nccnc2c1`, the compound was classed as inactive.
Take `O=C(NCCc1c[nH]c2ccccc12)c1cccnc1`: the result was inactive.
On the same count and under the same terms, next, `CC1COc2ccccc2N1` (stereo not given): “inactive”.
For the compound `CCCCNC1CC(C)(C)NC(C)(C)C1`, the outcome was inactive.
The same measure, in the same setting: next, `C#CC(C)N(C)C(=O)Nc1ccc(Cl)cc1` (stereo not given): “inactive”.
Same read-out and setting: next, `CN1C(C)(C)CCCC1(C)C`: “inactive”; `O=S(=O)(O)c1cc(O)c2ccc(Nc3ccccc3)cc2c1`: “inactive”; `CC(C)c1ccc2cc(C(C)C)ccc2c1`: “inactive”.
With `O=C(c1ccc(O)cc1)c1ccc(O)c(O)c1O`, the outcome was inactive.
For the compound `C[C@@H]1O[C@@H](O[C@@H]2[C@@H](O)[C@H](OCCc3ccc(O)c(O)c3)O[C@H](CO[C@@H]3O[C@H](CO)[C@@H](O)[C@H](O)[C@H]3O)[C@H]2OC(=O)/C=C/c2ccc(O)c(O)c2)[C@H](O)[C@H](O)[C@H]1O`, the result was inactive.
`CC(C)CC(=O)O`: the compound was classed as inactive.
Still for that read-out and setting: the result for `Cc1cccc(OCC(O)CNC(C)(C)C)c1C` (stereo not given) reads “inactive”; that for `CCCC(=O)C(C)=O`, “inactive”.
On the same count and under the same terms, next, `O=S(=O)(O)c1ccc2cc(O)c(S(=O)(=O)O)cc2c1`: “inactive”.
For `COc1cc(N)ccc1C`, the result was inactive.
As for `COc1cc(NS(=O)(=O)c2ccc(N)cc2)nc(OC)n1`, the outcome was inactive.
Consider `CC(N)C(=O)OC(C)(C)Cc1ccc(Cl)cc1` (stereo not given), for which the compound was called inactive.
Take `CC(C(=O)O)c1ccc2c(c1)CC(=O)c1ccccc1S2` (stereo not given): the result was inactive.
As to `CC(C)C(=O)OCCc1ccccc1`, the outcome was inactive.
Take `COCCOC(=O)C1=C(C)NC(C)=C(C(=O)OC(C)C)C1c1cccc([N+](=O)[O-])c1` (stereo not given): the outcome was inactive.
Consider `COc1cc2c(cc1OC)[C@@H]1CC(=O)[C@@H](CC(C)C)CN1CC2`, for which the outcome was inactive.
Turning to `C=CCCCCCCCCCCCC`, the compound was classed as inactive.
Regarding `Cc1cc2cc3c(C)cc(=O)oc3c(C)c2o1`, the result was inactive.
Turning to `CC1=CCC(C(C)C)=CC1`, the result was inactive.
Turning to `Cc1ccc(S(=O)(=O)O)c(C)c1`, the call was inactive.
As for `Nc1ccc([N+](=O)[O-])c(N)c1`, the compound was classed as inactive.
Regarding `Cc1ccccc1N=O`, the compound was called inactive.
Take `CC[C@H](C)C(=O)O[C@H]1C[C@H](O)C=C2C=C[C@H](C)[C@H](CC[C@@H](O)C[C@@H](O)CC(=O)O)[C@H]21`: the compound was classed as inactive.
